For 7 compounds, inhibition results are on record in ChEMBL document CHEMBL1961873, “Compounds: GSK PKIS; Assays: Nanosyn kinase panel” (2012).

The target in test [1] is Serine/threonine-protein kinase MARK2 (Homo sapiens) (UniProt Q7KZI7). To be noted: at 1 µM.
Test [2] addresses PAS domain-containing serine/threonine-protein kinase (Homo sapiens) (UniProt Q96RG2). The settings on record: at 0.1 µM.
Test [3] shares this target. To be noted: at 1 µM.
Test [4] has as its target Phosphorylase b kinase gamma catalytic chain, skeletal muscle/heart isoform (Homo sapiens) (UniProt Q16816). To be noted: at 0.1 µM.
Test [5] shares this target. To be noted: at 1 µM.
Test [6] addresses T1, Phosphorylase b kinase gamma catalytic chain, liver/testis isoform (Homo sapiens) (UniProt P15735).
T1 sequence (whole entry): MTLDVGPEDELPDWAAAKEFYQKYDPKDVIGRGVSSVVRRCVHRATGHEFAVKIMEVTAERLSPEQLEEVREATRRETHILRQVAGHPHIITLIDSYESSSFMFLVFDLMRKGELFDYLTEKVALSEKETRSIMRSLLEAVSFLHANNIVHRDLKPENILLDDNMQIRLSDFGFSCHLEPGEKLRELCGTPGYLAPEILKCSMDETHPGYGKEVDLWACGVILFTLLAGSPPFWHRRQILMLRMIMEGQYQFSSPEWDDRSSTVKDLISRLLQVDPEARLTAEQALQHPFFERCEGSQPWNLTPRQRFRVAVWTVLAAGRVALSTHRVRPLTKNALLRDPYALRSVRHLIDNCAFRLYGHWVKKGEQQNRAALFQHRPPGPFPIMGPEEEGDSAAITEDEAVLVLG
To be noted: at 0.1 µM.

Test [7] deals with T1, Phosphorylase b kinase gamma catalytic chain, liver/testis isoform (Homo sapiens). The settings on record: at 1 µM.
Test [8] concerns the target Serine/threonine-protein kinase pim-1 (Homo sapiens) (UniProt P11309). To be noted: at 0.1 µM.
For test [9] the target is unchanged. The settings on record: at 1 µM.
Test [10] has as its target Serine/threonine-protein kinase pim-2 (Homo sapiens) (UniProt Q9P1W9). The settings on record: at 0.1 µM.
The target is the same in test [11]. To be noted: at 1 µM.
Test [12] concerns the target Serine/threonine-protein kinase pim-3 (Homo sapiens) (UniProt Q86V86). To be noted: at 0.1 µM.
The target is the same in test [13]. To be noted: at 1 µM.
The target of test [14] is T2, MAP kinase-activated protein kinase 5 (Homo sapiens) (UniProt Q8IW41).
T2 sequence (whole entry): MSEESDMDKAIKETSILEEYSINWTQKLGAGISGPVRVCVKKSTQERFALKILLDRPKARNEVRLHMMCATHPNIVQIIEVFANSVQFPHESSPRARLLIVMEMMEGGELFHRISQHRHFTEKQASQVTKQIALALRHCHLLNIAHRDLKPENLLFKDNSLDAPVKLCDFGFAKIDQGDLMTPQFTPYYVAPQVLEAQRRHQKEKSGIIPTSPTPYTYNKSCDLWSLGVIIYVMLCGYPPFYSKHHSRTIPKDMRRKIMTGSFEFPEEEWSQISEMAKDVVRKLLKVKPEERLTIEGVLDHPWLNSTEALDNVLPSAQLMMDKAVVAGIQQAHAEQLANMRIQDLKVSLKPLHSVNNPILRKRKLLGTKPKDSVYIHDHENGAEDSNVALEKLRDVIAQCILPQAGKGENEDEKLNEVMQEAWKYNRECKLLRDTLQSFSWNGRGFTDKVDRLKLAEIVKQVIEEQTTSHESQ
To be noted: at 0.1 µM.

Test [15] addresses T2, MAP kinase-activated protein kinase 5 (Homo sapiens). The settings on record: at 1 µM.
Test [16] concerns the target Serine/threonine-protein kinase SIK1 (Homo sapiens) (UniProt P57059). To be noted: at 0.1 µM.
Test [17] has the same target. To be noted: at 1 µM.
Test [18] addresses Serine/threonine-protein kinase SIK2 (Homo sapiens) (UniProt Q9H0K1). To be noted: at 0.1 µM.
Test [19] shares this target. To be noted: at 1 µM.
For test [20], the target named is T3, Serine/threonine-protein kinase TBK1 (Homo sapiens) (UniProt Q9UHD2).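 Note: values are the mean TBK1 inhibition, taken from the GSK PKIS screening data.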
T3 sequence (whole entry): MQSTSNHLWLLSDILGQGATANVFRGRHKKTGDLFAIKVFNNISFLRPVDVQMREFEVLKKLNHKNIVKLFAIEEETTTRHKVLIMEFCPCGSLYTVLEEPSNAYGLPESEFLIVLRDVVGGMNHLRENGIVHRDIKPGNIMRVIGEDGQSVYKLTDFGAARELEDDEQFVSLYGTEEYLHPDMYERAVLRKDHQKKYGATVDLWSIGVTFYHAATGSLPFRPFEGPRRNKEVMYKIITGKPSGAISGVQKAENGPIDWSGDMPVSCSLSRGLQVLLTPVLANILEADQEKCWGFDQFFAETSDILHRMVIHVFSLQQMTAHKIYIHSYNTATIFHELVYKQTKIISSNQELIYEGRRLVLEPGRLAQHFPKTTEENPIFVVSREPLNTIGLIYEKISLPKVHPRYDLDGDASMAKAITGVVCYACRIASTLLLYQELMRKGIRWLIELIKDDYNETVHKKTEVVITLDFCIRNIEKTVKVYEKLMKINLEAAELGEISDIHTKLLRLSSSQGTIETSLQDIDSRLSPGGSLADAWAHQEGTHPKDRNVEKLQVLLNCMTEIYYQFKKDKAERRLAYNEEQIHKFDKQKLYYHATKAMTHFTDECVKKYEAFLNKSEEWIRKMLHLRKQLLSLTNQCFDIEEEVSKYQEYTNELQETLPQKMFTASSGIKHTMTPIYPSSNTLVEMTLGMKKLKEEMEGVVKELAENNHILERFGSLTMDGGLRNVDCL
The settings on record: at 0.1 µM.

Chain of Serine/threonine-protein kinase MARK2 (Homo sapiens) (Q7KZI7 whole entry, the tested form may be a part): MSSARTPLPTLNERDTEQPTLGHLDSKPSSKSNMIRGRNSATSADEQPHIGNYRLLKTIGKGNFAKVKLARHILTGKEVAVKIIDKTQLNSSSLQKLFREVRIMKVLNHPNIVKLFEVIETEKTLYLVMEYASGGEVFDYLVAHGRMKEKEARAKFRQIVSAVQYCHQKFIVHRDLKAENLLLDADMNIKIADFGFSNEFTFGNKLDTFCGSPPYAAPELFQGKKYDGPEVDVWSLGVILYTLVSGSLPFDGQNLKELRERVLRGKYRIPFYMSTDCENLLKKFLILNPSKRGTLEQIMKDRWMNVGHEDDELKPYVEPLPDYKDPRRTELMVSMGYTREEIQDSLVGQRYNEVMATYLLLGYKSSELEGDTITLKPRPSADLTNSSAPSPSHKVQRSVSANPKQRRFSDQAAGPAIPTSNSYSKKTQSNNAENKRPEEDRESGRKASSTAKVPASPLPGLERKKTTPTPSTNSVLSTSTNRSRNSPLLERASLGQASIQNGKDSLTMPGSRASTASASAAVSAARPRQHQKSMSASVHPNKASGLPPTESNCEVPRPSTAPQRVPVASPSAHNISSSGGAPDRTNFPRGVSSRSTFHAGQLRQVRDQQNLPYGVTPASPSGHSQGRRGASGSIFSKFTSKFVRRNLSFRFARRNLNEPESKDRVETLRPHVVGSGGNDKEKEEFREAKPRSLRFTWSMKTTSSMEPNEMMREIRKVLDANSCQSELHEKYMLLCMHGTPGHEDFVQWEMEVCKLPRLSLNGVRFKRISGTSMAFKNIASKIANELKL
Chain of Serine/threonine-protein kinase SIK1 (Homo sapiens) (P57059 whole entry): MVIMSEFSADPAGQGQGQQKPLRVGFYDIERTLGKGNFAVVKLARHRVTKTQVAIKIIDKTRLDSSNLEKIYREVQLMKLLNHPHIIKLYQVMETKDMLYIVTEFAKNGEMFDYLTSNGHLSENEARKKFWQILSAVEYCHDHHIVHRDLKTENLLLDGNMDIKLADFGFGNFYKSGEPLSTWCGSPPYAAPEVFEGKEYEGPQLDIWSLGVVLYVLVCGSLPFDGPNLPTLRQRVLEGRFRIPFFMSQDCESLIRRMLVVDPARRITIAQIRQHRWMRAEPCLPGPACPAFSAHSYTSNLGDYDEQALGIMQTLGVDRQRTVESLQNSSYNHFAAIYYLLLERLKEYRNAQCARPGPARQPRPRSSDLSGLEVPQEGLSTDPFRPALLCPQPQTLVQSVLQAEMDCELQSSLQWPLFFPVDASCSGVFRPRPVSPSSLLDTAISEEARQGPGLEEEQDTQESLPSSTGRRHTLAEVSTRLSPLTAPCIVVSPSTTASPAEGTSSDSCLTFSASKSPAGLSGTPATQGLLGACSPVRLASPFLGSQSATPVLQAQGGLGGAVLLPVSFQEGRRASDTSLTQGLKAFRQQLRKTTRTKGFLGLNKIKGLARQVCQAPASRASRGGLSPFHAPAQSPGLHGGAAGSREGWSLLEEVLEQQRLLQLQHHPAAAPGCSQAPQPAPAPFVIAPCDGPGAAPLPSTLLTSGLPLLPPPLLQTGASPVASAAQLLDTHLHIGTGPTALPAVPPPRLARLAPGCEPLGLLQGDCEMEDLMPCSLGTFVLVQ
Chain of PAS domain-containing serine/threonine-protein kinase (Homo sapiens) (Q96RG2 whole entry, the tested form may be a part): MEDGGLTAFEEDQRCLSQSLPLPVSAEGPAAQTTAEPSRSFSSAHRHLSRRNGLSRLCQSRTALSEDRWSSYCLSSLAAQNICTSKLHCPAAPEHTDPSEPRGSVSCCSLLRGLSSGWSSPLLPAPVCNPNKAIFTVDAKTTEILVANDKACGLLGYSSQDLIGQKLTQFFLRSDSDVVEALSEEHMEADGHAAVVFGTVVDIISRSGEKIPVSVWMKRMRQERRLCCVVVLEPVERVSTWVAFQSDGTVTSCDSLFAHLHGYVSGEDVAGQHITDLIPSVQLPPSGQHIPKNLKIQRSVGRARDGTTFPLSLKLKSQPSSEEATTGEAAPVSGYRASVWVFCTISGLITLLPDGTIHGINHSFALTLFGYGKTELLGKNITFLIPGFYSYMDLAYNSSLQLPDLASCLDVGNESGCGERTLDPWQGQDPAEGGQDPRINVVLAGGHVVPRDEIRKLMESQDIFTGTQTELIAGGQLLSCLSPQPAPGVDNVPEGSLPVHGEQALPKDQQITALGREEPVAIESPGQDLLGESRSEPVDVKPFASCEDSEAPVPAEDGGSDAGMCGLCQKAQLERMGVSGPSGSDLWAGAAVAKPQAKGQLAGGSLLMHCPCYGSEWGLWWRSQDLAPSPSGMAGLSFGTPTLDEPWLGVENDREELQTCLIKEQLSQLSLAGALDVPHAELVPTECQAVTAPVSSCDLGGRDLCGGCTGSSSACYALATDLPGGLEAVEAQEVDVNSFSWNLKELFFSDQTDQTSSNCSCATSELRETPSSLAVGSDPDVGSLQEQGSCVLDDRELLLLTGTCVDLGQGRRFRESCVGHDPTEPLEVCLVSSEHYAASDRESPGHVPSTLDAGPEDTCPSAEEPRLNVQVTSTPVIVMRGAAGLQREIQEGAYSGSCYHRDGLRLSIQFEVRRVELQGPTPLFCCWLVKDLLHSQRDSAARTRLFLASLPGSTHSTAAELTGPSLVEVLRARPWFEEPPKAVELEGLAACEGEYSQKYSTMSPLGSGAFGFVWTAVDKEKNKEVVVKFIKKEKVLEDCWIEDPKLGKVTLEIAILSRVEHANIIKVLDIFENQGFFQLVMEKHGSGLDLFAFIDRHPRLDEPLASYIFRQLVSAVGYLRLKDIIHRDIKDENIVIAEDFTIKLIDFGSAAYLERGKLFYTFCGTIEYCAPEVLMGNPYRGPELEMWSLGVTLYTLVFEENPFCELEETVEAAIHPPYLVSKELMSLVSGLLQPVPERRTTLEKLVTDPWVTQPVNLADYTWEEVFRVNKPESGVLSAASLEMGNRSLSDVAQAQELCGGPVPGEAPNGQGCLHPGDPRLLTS
Chain of Serine/threonine-protein kinase pim-2 (Homo sapiens) (Q9P1W9 whole entry, looked up): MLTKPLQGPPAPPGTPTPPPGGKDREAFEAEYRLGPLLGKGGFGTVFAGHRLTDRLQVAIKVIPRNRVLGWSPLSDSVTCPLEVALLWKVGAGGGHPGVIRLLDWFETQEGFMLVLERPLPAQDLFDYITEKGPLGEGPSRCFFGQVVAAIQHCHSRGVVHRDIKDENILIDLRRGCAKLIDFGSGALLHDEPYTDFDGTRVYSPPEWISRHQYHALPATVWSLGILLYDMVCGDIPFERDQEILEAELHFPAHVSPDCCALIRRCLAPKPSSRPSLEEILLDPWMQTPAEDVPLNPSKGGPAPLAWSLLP
Chain of Serine/threonine-protein kinase pim-1 (Homo sapiens) (P11309 whole entry, looked up): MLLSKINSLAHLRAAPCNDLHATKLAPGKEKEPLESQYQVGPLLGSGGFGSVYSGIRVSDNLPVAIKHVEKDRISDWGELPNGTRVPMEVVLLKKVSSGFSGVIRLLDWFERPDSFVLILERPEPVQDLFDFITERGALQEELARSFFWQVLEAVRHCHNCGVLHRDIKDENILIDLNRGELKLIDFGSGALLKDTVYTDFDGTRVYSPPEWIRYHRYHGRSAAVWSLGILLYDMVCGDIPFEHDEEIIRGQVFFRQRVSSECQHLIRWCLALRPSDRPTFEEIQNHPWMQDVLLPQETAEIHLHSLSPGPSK
Chain of Phosphorylase b kinase gamma catalytic chain, skeletal muscle/heart isoform (Homo sapiens) (Q16816 whole entry, looked up, canonical isoform): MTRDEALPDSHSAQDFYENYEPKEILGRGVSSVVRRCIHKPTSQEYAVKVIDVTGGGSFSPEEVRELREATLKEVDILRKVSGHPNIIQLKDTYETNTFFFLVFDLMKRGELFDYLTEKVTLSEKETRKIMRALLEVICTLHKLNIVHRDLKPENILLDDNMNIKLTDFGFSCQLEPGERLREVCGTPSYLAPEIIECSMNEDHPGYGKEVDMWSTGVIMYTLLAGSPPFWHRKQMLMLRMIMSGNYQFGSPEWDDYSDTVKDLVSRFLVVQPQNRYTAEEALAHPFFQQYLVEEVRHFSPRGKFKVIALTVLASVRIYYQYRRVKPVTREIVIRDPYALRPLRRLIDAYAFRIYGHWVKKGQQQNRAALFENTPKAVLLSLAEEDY

As a reminder, the inhibition is the relative decrease from the control value, in per cent. In the case of `COc1ccc(-c2nn3ncccc3c2-c2ccnc(Nc3cccc(C(F)(F)F)c3)n2)cc1`, the inhibition in test [1] was found to be 1.37%; in test [2], 0.84%; in test [3], 0.1%; in test [4] it was 3.78%; in test [5] it was 4.58%; in test [6], 4.42%. The inhibition in test [7] is 4.66%; in test [8] it was 0.05%; in [9], 0.66%; in test [10], 0.02%; in test [11], 0.24%; in test [12], -0.01%. Also, the inhibition was 0.75% in [13]; 1.02% in [14]; 1.07% in test [15]; 7.99% in test [16]; 2.26% in test [17]; 4.76% in [18]. Moreover, the inhibition came to 8.4% in test [19] and 0.76% in test [20].

As for `COc1ccc2ncnc(Nc3ccc(OCc4ccccc4)cc3)c2c1`, the inhibition is 0.4% in test [1]; -0.03% in [2]; 2.46% in test [3]; 4.44% in test [4]; 4.51% in test [5]; 1.92% in test [6]. In addition, the inhibition was 2.81% in [7]; 0.17% in test [8]; 0.4% in test [9]; -0.18% in test [10]; 0.96% in test [11]; 0.32% in [12]. Moreover, the inhibition stood at 0.59% in test [13]; 0.99% in test [14]; 1.13% in test [15]; 1.08% in test [16]; 5.56% in [17]; 3.18% in [18]. In addition, the results for the inhibition in test [19] and in test [20] were 3.43% and 1.67%, respectively.

For the compound `Cc1ccc(C(=O)NC2CC2)cc1-c1ccc2[nH]ncc2c1`, the inhibition in test [1] is 5.77%; in test [2] it was 1.24%; in test [3], 1.27%; in test [4] it was -0.37%; in [5], 1.36%; in test [6], -5.73%. The inhibition is -5.52% in test [7]; 1.72% in test [8]; 4.32% in test [9]; 0.52% in [10]; 0.98% in test [11]; 1.05% in [12]. Also, the inhibition in test [13] was 4.89%; in [14] it was -1.55%; in test [15], -1.4%; in test [16] it was -8.63%; in test [17] it was -5.39%; in test [18], -3.95%. Besides, the inhibition in test [19] was -7.9%; in test [20], -3.58%.

Take `Nc1ccc(C#Cc2cncnc2Nc2ccc(OCc3cccc(F)c3)c(Cl)c2)cc1`: the inhibition in test [1] was determined as 0.46%; in [2], 1.09%; in [3], 1.56%; in test [4], 4.22%; in test [5] it was 2.49%; in test [6] it was 3.68%. Besides, the inhibition was 4.32% in test [7]; 0.21% in test [8]; 1.21% in [9]; 0.43% in test [10]; 0.51% in test [11]; -0.08% in test [12]. Also, the inhibition was 1.14% in [13]; 1.7% in test [14]; 0.75% in test [15]; 5.15% in test [16]; 2.18% in test [17]; -0.99% in test [18]. Besides, the inhibition in test [19] turned out to be 5.08%; in test [20] it was 2.5%.

Regarding `Cc1cc(O)cc(C)c1/C=C/c1cncc(C(=O)N(C)C)c1`, the inhibition was 1.77% in test [1]; 0.83% in [2]; -0.85% in test [3]; 3.09% in test [4]; 2.61% in [5]; 2.55% in test [6]. Further, the inhibition was 0.54% in test [7]; 1.21% in test [8]; 2.17% in [9]; 0.03% in [10]; 0.34% in [11]; -1.55% in test [12]. Further, the inhibition in test [13] is -0.09%; in test [14], 0.59%; in test [15], -0.52%; in test [16] it was 9.45%; in test [17], 29.4%; in test [18] it was 4.34%. In addition, the inhibition in test [19] worked out at 4.27%; in test [20], 1.36%.

Turning to `CCCN1CCCC(c2ccc(Nc3nc(Nc4cc(F)ccc4C(N)=O)c4cc[nH]c4n3)c(OC)c2)C1` (stereo not given), the inhibition is 40% in test [1]; -0.3% in test [2]; 8.59% in test [3]; 51.2% in test [4]; 77.8% in test [5]; 26.9% in [6]. The inhibition in test [7] was found to be 67.6%; in test [8], 11.7%; in test [9] it was 50.8%; in test [10] it was 0.9%; in test [11] it was 7.35%; in [12], 4.99%. Further, the inhibition in [13] came to 40.8%; in test [14], 5.81%; in test [15], 33.2%; in test [16], 6.07%; in [17], 10.2%; in [18], 2.41%. The inhibition is 11% in test [19] and 4.22% in test [20].

Regarding `COc1cccc(-n2ncc3c(N/N=C/c4ccc(S(C)(=O)=O)cc4)ncnc32)c1`, the inhibition in [1] is 3.41%; in test [2] it was -0.17%; in test [3] it was 0.02%; in test [4] it was 2.42%; in test [5], 2.63%; in test [6] it was 1.57%. The inhibition in test [7] was 2.21%; in [8], -0.52%; in test [9], 1.73%; in test [10], -3.69%; in test [11] it was -2.5%; in test [12] it was 0.09%. Further, the inhibition is 2.23% in test [13]; 0.26% in [14]; 0.26% in [15]; 4.24% in test [16]; 26% in test [17]; 19.1% in [18]. Further, the inhibition in test [19] was 29.9%; in test [20], 8.06%.
